Source: PubChem BioAssay (Tox21)
A number with no mark means an inactive call. Records with an inconclusive call do not appear. Entries that show only a call come without a potency. The source made the active and inactive calls. Unless noted, calls follow the shape of the full dose curve.

Assays:
[1] = Nuclear factor erythroid 2-related factor 2/antioxidant responsive element (Nrf2/ARE) small molecule agonists: qHTS cell viability counter screen in human keratinocytes (AID 1919968; active = well fitted curve in the direction sought with a large enough effect in the repeat runs; an effect the other way counts as inactive or inconclusive; also: nearly all actives have a fitted effect of over 55% in size)
Procedure, shortened: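 Parallel cytotoxicity read: KeratinoSens HaCaT cells, compound treatment 23 h, viability by CellTiter-Fluor fluorescence 1 h post-reagent.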

[2] = Nuclear factor erythroid 2-related factor 2/antioxidant responsive element (Nrf2/ARE) small molecule agonists: luciferase reporter gene qHTS assay in human keratinocytes (AID 1919969); also: nearly all actives have a fitted effect of over 35% in size; also: potency is read from the fitted curve at half-maximal effect
[3] = target: Gonadotropin-releasing hormone receptor (Homo sapiens) (UniProt P30968); test: Human gonadotropin-releasing hormone receptor (GnRHR) small molecule agonists, calcium flux assay in GnRHR-HEK293 cells (AID 1920063); also: nearly all actives have a fitted effect of over 35% in size
Chain of Gonadotropin-releasing hormone receptor (Homo sapiens) (P30968 whole entry, looked up): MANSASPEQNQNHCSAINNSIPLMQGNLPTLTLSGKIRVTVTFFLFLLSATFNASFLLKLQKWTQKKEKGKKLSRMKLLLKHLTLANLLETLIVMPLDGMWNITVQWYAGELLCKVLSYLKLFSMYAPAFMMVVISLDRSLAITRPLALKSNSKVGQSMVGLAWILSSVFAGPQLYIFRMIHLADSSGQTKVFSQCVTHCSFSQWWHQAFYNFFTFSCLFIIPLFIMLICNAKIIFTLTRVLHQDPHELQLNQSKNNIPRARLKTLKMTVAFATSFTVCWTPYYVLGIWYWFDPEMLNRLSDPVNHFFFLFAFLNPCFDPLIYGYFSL
Procedure, shortened: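 Calcium flux, agonist mode, human GnRHR stably integrated in HEK293; dye 1 h at 37 C before compound; Ex/Em=480/540 kinetic read, 3 min; 15 concentrations, triplicate.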

[4] = target: KiSS-1 receptor (Homo sapiens) (UniProt Q969F8); test: Human kisspeptin (KISS1R) small molecule agonists, calcium flux assay in KISS1R-HEK293 cells (AID 1920064; active = well fitted curve in the direction sought with a large enough effect in the repeat runs; an effect the other way counts as inactive or inconclusive)
Chain of KiSS-1 receptor (Homo sapiens) (Q969F8 whole entry, looked up): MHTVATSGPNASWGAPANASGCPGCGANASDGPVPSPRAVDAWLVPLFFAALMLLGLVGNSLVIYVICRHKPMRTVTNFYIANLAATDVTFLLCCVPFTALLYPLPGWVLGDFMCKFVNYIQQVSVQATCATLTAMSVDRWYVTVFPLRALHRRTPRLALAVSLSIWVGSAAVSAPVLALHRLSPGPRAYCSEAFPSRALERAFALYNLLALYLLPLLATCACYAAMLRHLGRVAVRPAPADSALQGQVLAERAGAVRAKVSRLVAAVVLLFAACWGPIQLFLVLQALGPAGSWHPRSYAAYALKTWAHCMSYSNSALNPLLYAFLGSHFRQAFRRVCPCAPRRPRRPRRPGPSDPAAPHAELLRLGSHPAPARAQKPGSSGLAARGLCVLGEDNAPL
Procedure, shortened: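 Triplicate 15-concentration series were applied to dye-loaded human KISS1R HEK293 cells, and agonist-evoked calcium fluorescence was captured for 3 min.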

[5] = G protein-coupled receptor (GPCR) small molecule agonists, calcium flux assay: HEK293 wild type cell line counter screen (AID 1920065)
Procedure, shortened: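 Non-specific calcium responders were flagged by adding DMSO-dissolved compounds to dye-loaded cells and reading 480/540 nm fluorescence each second for 3 min; ATP served as positive control.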

[6] = p53 small molecule agonists, cell-based qHTS assay with human liver microsomes (AID 1963577)
Procedure, shortened: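 Cells carrying a p53-responsive bla reporter were rested 5 h (37 C, 5% CO2) before compound transfer. Human liver microsomes plus NADPH, 0.5 mg/mL final apiece, supplied metabolism during the 16 h 37 C exposure.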

[7] = p53 small molecule agonists, cell-based qHTS assay with rat liver microsomes (AID 1963578)
Procedure, shortened: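 Fluorescence from a beta-lactamase reporter under a p53 response element was measured after cells had been incubated 16 h at 37 C with test compound and rat liver microsomes plus NADPH (0.5 mg/mL final each).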

[8] = p53 small molecule agonists, cell-based qHTS assay with human liver microsomes: qHTS cell viability counter screen (AID 1963579); also: nearly all actives have a fitted effect of over 45% in size
Procedure, shortened: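 Seed p53RE-bla cells at 4,000 per well; incubate 5 h at 37 C; add compound, human liver microsomes and NADPH; incubate 16 h at 37 C; add CellTiter-Glo; after 30 min at room temperature, read luminescence.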

[9] = p53 small molecule agonists, cell-based qHTS assay with rat liver microsomes: qHTS cell viability counter screen (AID 1963580); also: nearly all actives have a fitted effect of over 45% in size
Procedure, shortened: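 After the beta-lactamase ratio was read, CellTiter-Glo was added to the same wells and luminescence measured at 30 min; cells had been treated 16 h at 37 C with compounds, rat liver microsomes and NADPH (0.5 mg/mL final each).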

[10] = p53 small molecule agonists, cell-based qHTS assay: qHTS cell viability counter screen (AID 1963581); also: nearly all actives have a fitted effect of over 45% in size
Procedure, shortened: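 Multiplexed with the reporter read, a CellTiter-Glo step (30 min, room temperature) gauges ATP-based viability of HCT-116 p53RE-bla cells after 16 h compound incubation at 37 C.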

[11] = p53 small molecule agonists, cell-based qHTS assay (AID 1963582; active = well fitted activation curve with a large enough effect in the signal ratio in the repeat runs, not every such curve was filed as active; the % refers to the signal ratio)
Procedure, shortened: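 Beta-lactamase reporter cells (p53RE-bla) treated with compounds for 16 h at 37 C; FRET substrate, 2 h, room temperature; fluorescence intensity.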

[12] = target: 5-hydroxytryptamine receptor 2A (Homo sapiens) (UniProt P28223); test: 5-hydroxytryptamine receptor 2A (HTR2A) small molecule agonists, cell-based qHTS assay (AID 1963587); also: nearly all actives have a fitted effect of over 30% in size; also: potency is read from the fitted curve at half-maximal effect
Chain of 5-hydroxytryptamine receptor 2A (Homo sapiens) (P28223 whole entry, looked up): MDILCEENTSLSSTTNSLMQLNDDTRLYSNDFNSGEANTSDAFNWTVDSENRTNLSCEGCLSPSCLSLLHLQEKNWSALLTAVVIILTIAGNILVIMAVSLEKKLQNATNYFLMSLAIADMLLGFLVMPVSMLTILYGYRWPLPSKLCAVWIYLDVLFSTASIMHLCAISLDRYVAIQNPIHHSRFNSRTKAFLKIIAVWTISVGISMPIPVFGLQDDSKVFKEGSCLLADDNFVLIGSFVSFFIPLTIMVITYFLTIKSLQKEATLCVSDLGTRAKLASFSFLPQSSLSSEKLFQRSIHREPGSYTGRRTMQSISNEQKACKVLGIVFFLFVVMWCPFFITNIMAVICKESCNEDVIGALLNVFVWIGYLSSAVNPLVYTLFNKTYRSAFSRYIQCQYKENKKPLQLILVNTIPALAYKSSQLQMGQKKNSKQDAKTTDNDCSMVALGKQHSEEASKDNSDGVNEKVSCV
Procedure, shortened: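 CHO cells stably expressing human HTR2A, plated 18 h, loaded with calcium dye 1 h at 37 C. Agonist mode: compounds added and intracellular calcium fluorescence recorded kinetically for 2 min at 1 sec intervals.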

[13] = target: Muscarinic acetylcholine receptor M1 (Homo sapiens) (UniProt P11229); test: Cholinergic receptor muscarinic 1 (CHRM1) small molecule antagonists, cell-based qHTS assay (AID 1963588); also: nearly all actives have a fitted effect of over 40% in size
Chain of Muscarinic acetylcholine receptor M1 (Homo sapiens) (P11229 whole entry, looked up): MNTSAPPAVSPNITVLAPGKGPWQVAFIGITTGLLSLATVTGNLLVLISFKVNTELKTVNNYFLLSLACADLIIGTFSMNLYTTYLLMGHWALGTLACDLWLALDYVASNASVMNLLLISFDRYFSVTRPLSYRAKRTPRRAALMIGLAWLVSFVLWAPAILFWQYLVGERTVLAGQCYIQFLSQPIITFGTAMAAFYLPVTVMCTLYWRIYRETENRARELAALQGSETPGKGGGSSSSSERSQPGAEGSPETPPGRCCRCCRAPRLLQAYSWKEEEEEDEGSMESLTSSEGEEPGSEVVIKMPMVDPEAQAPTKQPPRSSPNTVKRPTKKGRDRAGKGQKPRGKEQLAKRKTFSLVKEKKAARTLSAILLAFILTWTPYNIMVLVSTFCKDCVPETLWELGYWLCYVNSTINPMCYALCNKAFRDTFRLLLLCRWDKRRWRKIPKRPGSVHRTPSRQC
Procedure, shortened: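 Compounds were tested at 15 concentrations in three independent runs. Dye-loaded CHRM1-CHO cells were exposed 5 min at room temperature before stimulation by acetylcholine added at 50nM. Intracellular calcium was read kinetically on FDSS for 3 min.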

[14] = target: Muscarinic acetylcholine receptor M1 (Homo sapiens) (UniProt P11229); test: Cholinergic receptor muscarinic 1 (CHRM1) small molecule agonists, cell-based qHTS assay (AID 1963589); also: nearly all actives have a fitted effect of over 35% in size
Procedure, shortened: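 qHTS, 15-point titration, 3 independent runs: compounds pin-transferred onto dye-loaded CHRM1-CHO cells (human M1), calcium fluorescence followed every second to detect agonism.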

[15] = cAMP Responsive Elements (CRE) small molecule agonists, cell-based qHTS assay (AID 1963590)
Procedure, shortened: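 Quantitative HTS for CRE agonists: HEK 293T CRE-bla cells, overnight plating, 3 h compound incubation at 37 C/5% CO2, then 2 h room-temperature LiveBLAzer B/G FRET substrate loading.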

[16] = cAMP Responsive Elements (CRE) small molecule antagonists, cell-based qHTS assay (AID 1963591; active = well fitted inhibition curve with a large enough effect in the signal ratio in the repeat runs, not every such curve was filed as active; the % refers to the signal ratio)
Procedure, shortened: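 Fluorescence intensity from cleaved LiveBLAzer B/G substrate (2 h, room temperature) quantified CRE-bla activity in HEK 293T cells exposed 3 h to compound with 0.25 uM final NKH477.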

[17] = target: Beta-2 adrenergic receptor (Homo sapiens) (UniProt P07550); test: Adrenergic beta2 receptor (ADRB2) small molecule agonists, cell-based qHTS assay (AID 1963593);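 also: CHO cells stably overexpressing human ADRB2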
Chain of Beta-2 adrenergic receptor (Homo sapiens) (P07550 whole entry, looked up): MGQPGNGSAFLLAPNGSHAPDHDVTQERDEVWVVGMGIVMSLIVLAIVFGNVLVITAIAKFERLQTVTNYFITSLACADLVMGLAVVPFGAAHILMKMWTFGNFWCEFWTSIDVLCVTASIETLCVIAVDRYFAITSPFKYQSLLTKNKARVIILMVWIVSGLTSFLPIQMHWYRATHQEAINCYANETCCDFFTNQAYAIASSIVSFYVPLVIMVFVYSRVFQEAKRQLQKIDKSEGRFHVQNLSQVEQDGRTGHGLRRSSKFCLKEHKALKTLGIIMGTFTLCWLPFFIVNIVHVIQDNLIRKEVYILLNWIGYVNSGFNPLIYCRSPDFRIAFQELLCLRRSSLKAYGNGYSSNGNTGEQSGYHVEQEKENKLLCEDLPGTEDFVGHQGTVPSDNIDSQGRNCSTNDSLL
Procedure, shortened: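 CHO cells stably over-expressing ADRB2 were plated overnight at 37C, then dosed with compounds plus a stimulation mix containing 100uM IBMX and 25uM Ro-20-1724 for 0.5hr at room temperature. cAMP was measured by HTRF competition, 1hr.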

[18] = target: D(2) dopamine receptor (Homo sapiens) (UniProt P14416); test: Dopamine D2 receptor (DRD2) small molecule agonists, cell-based qHTS assay (AID 1963594); also: nearly all actives have a fitted effect of over 35% in size; also: potency is read from the fitted curve at half-maximal effect
Chain of D(2) dopamine receptor (Homo sapiens) (P14416 whole entry, looked up): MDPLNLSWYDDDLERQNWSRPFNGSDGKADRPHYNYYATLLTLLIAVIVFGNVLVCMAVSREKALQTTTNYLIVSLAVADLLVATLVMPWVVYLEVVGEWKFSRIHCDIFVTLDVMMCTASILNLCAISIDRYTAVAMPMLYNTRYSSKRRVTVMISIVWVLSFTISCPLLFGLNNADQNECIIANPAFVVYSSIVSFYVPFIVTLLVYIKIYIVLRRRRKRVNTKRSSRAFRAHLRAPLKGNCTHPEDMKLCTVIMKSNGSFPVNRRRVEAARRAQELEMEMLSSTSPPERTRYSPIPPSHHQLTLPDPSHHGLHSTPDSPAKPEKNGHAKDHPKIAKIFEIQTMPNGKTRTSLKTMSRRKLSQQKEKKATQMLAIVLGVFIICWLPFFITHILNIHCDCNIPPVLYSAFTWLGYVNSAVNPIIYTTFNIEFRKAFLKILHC
Procedure, shortened: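 HEK293 cells stably expressing human DRD2, pre-treated with PDE inhibitor Ro20-1724 (0.1 mM final) and compound 10 min at room temperature, then stimulated with NKH477 (200nM […]) for 30 min. cAMP read by HTRF (665/620 nm).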

[19] = target: D(2) dopamine receptor (Homo sapiens) (UniProt P14416); test: Dopamine D2 receptor (DRD2) small molecule antagonists, cell-based qHTS assay (AID 1963595; active = well fitted inhibition curve with a large enough effect in the signal ratio in the repeat runs, with a control signal flat; the % refers to the signal ratio)
Procedure, shortened: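 DRD2-HEK293; 0.1 mM Ro20-1724; cpd 10 min RT; NKH477 200 nM + quinpirole 12 nM, 30 min RT; HTRF cAMP (cAMP-d2/anti-cAMP cryptate), 665/620 nm ratio after 1 h.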

[20] = target: Beta-2 adrenergic receptor (Homo sapiens) (UniProt P07550); test: Adrenergic beta2 receptor (ADRB2) small molecule antagonists, cell-based qHTS assay (AID 1963592); also: series mostly up to about 92 µM; nearly all actives have a fitted effect of over 50% in size
Procedure, shortened: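 Assay format: CHO-ADRB2 cells, 18-20hr seeding at 37C/5% CO2, then compound plus 1nM isoproterenol agonist mix for 0.5hr RT. Homogeneous time-resolved fluorescence cAMP detection after 1hr, expressed as 665/615 nm ratio.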

Row | Compound | Potency [1] | Potency [2] | Potency [3] | outcome [4] | outcome [5] | Potency [6] | Potency [7] | Potency [8] | Potency [9] | Potency [10] | Potency [11] | Potency [12] | Potency [13] | Potency [14] | Potency [15] | Potency [16] | Potency [17] | Potency [18] | Potency [19] | Potency [20]
1 | NNc1nnc(NN)c2ccccc12 | inactive | inactive | inactive | inactive | inactive | inactive | inactive | inactive | inactive | inactive | inactive | inactive | inactive | inactive | inactive | inactive | inactive | inactive | inactive | 
2 | NC(=O)NS(=O)(=O)c1ccc(N)cc1 | inactive | inactive | inactive | inactive | inactive | inactive | inactive | inactive | inactive | inactive | inactive | inactive | inactive | inactive |  | inactive | inactive | inactive |  | inactive
3 | CC(C)(C)CC(=O)OCC(=O)[C@@]1(O)CC[C@H]2[C@@H]3CCC4=CC(=O)C=C[C@]4(C)[C@H]3[C@@H](O)C[C@@]21C | inactive | inactive | inactive | inactive | inactive | inactive | inactive | inactive | inactive | inactive | inactive | inactive | inactive | inactive | inactive | inactive |  |  |  | inactive
4 | CCOC(=O)c1cnc2c(cnn2CC)c1NN=C(C)C | inactive | inactive | inactive | inactive | inactive | inactive | inactive | inactive | inactive | inactive | inactive | inactive | inactive | inactive | inactive |  |  | inactive | inactive | inactive
5 | CCCCCCOc1ccc(N)cc1 | inactive | 21.7 µM (active) | inactive | inactive | inactive | inactive | inactive | inactive | inactive | inactive | inactive |  | inactive | inactive | inactive | inactive | inactive | inactive | inactive | inactive
6 | CCCCN(CCCC)CCCOC(=O)c1ccc(N)cc1 | inactive | inactive | inactive | inactive | inactive | inactive | inactive | inactive | inactive | inactive | inactive | 3.38 µM (active) | inactive | inactive |  |  |  | inactive | inactive | 
7 | O=C(O)c1ccc[n+]([O-])c1 | inactive | inactive | inactive | inactive | inactive | inactive | inactive | inactive | inactive | inactive | inactive |  | inactive | inactive | inactive | inactive |  | inactive | inactive | inactive
8 | O=C1c2ccccc2S(=O)(=O)N1CCCCN1CCN(c2ncccn2)CC1 | inactive | inactive | inactive | inactive | inactive | inactive | inactive | inactive | inactive | inactive | inactive | inactive | inactive |  | inactive | inactive | inactive | 2.76 µM (active) | inactive | inactive
9 | C=C(C)C(=O)OCC[N+](C)(C)C | inactive | 60.9 µM (active) | inactive | inactive | inactive | inactive | inactive | inactive | inactive | inactive | inactive | inactive |  | inactive | inactive | inactive | inactive | inactive | inactive | inactive
10 | CC(C)C(=O)OCc1cccc(OC(=O)[C@@H]2N3C(=O)[C@@H](NC(=O)Cc4ccccc4)[C@H]3SC2(C)C)c1 | inactive | inactive | inactive | inactive | inactive | inactive | inactive | inactive | inactive | inactive | inactive | inactive |  |  | inactive | inactive |  | inactive | inactive | inactive
11 | CCOC(=O)Cn1cccc1-c1nc(-c2ccc(OC)cc2)c(-c2ccc(OC)cc2)s1 | inactive | inactive | inactive | inactive | inactive | inactive | inactive | inactive | inactive | inactive | inactive | inactive | inactive |  | inactive | inactive | inactive | inactive | inactive | inactive
12 | CCCCCCCCC1CO1 (centres undefined) | inactive | inactive | inactive | inactive | inactive | inactive | inactive | inactive | inactive | inactive | inactive | inactive |  | inactive | inactive | inactive |  |  | inactive | inactive
13 | CC(=O)N(CC(=O)N(C)C)c1ccccc1 | inactive | inactive | inactive | inactive | inactive | inactive | inactive | inactive | inactive | inactive | inactive |  | inactive | inactive | inactive | inactive | inactive |  | inactive | inactive
14 | CCCCCCCC/C=C\CCCCCCCC(=O)OC[C@@H](O)[C@H]1OC[C@H](O)[C@H]1O | inactive | inactive | inactive | inactive | inactive | inactive | inactive | inactive | inactive | inactive | inactive | inactive | inactive |  | inactive | inactive | inactive |  |  | inactive
15 | Oc1ccccc1C=NCc1ccccc1 | inactive | inactive | inactive | inactive | inactive | inactive | inactive | inactive | inactive | inactive | inactive | inactive | inactive | inactive |  | inactive | inactive | inactive | inactive | 
